# Results filed as inconclusive are left out. A call without a number means that no potency is given here. A number with no mark means an inactive call. Calls of active or inactive are those of the source. Calls come from the whole dose curve; as a rule, active = well fitted cell-killing curve with a large enough effect in the repeat runs; inconclusive = weak or mixed curves, or effect the other way; inactive = flat fitted curve, though single readings scatter.
# What was measured:
# [1] = cAMP Responsive Elements (CRE) small molecule antagonists, cell-based qHTS assay: qHTS cell viability counter screen (AID 2060913); note: nearly all actives have a fitted effect of over 40% in size
# How it was run: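 Cytotoxicity read in the same wells as the CRE-bla HEK293T antagonist assay: after 3 h compound with 0.25 uM NKH477 final and 2 h beta-lactamase substrate, CellTiter-Glo luminescence measured.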
# [2] = cAMP Responsive Elements (CRE) small molecule agonists, cell-based qHTS assay: qHTS cell viability counter screen (AID 2060914);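 note: viability read after 3 h of compound exposure; nearly all actives have a fitted effect of over 50% in size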
# How it was run: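 CRE-bla HEK 293T cells, plated 18 h at 37 °C, were exposed to compounds for 3 h at 37 °C/5% CO2. Viability was then measured in the same wells by CellTiter-Glo luminescence after 30 min at room temperature.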
SMILES,Potency [1],Potency [2],"viability change, negative = cytotoxic [1]","activity change, negative = cytotoxicity [2]"
CCCCCCCC(=O)OCC(COC(=O)CCCCCCC)OC(=O)CCCCCCC,inactive,inactive,,
CN1CCCC1=O,inactive,inactive,,
O=C1Nc2ccccc2C1(c1ccc(O)cc1)c1ccc(O)cc1,inactive,inactive,,
C1=C\CC/C=C\CC/1,inactive,inactive,,
C=C1[C@H]2CC[C@@H]3[C@H]2C(C)(C)CCC[C@]13C,inactive,inactive,,
COc1cc(C(C)C)ccc1C,,,0.655% [at 18.9 µM],-11.5% [at 18.9 µM]
CC(C)NC[C@@H](O)COc1ccc(CC(N)=O)cc1,inactive,inactive,,
COc1cccc(N(C)C(=S)Oc2ccc3c(c2)CCCC3)n1,inactive,inactive,,
COc1cc(C=O)ccc1O,inactive,inactive,,
O=C1NC(=O)C(c2ccccc2)(c2ccccc2)N1,inactive,inactive,,
O=C(/C=C/C=C/c1ccc2c(c1)OCO2)N1CCCCC1,inactive,inactive,,
O=C(Cn1ccnc1[N+](=O)[O-])NCc1ccccc1,inactive,inactive,,
CCOC(=O)c1ccc(O)c(O)c1,inactive,inactive,,
CCCOc1ccc(C(=O)OCCN(CC)CC)cc1N,inactive,inactive,,
Nc1ccc2cc3ccccc3cc2c1,inactive,inactive,,
COCCc1ccc(OCC(O)CNC(C)C)cc1 (configuration not stated),inactive,inactive,,
Cc1ccc(N=Nc2c(O)ccc3ccccc23)c(C)c1,inactive,inactive,,
CC(=O)NC(=O)c1ccccc1O,inactive,inactive,,
CNCC[C@@H](Oc1ccccc1C)c1ccccc1,inactive,inactive,,
O=C1c2ccccc2C(=O)c2c1ccc(O)c2O,inactive,inactive,,
Sc1nc(S)nc(S)n1,inactive,inactive,,
CCCCCCCCCCCCI,inactive,inactive,,
Oc1ccc(Cc2ccccc2)cc1,inactive,inactive,,

SMILES,Potency [1],Potency [2],"viability change, negative = cytotoxic [1]","activity change, negative = cytotoxicity [2]"
CC(=O)O[C@H](CC(=O)[O-])C[N+](C)(C)C,inactive,inactive,,
Nc1ccccc1S(=O)(=O)O,inactive,inactive,,
CCCCN(CCCC)C(=S)SSC(=S)N(CCCC)CCCC,inactive,inactive,,
CCOC(=O)OC(C)OC1=C(C(=O)Nc2ccccn2)N(C)S(=O)(=O)c2ccccc21 (configuration not stated),inactive,inactive,,
C=C(C)C(=O)OCCN(CC)CC,inactive,inactive,,
Oc1ccc(OCc2ccccc2)cc1,inactive,inactive,,
O=S(=O)(O)CCO,inactive,inactive,,
Cc1ccccc1S(N)(=O)=O,inactive,inactive,,
Cc1c(C(C)C)c(=O)n(-c2ccccc2)n1C,inactive,inactive,,
CCCCCCc1ccc(-c2ccc(C#N)cc2)cc1,inactive,inactive,,
Nc1cc(N)cc(C(=O)O)c1,inactive,inactive,,
Nc1ccc(NCCO)c([N+](=O)[O-])c1,inactive,inactive,,
CCOC(=O)C(Br)c1ccccc1 (configuration not stated),inactive,inactive,,
CCCCCCCCCCCl,inactive,inactive,,
CNCCCCOc1ccccc1Cc1ccccc1,inactive,inactive,,
O=C(OCC(O)CO)c1ccccc1Nc1ccnc2c(C(F)(F)F)cccc12 (configuration not stated),inactive,inactive,,
C=C(C)[C@@H]1CCC2=CCC[C@@H](C)[C@]2(C)C1,inactive,inactive,,
CCCCN(CCCC)CCCOC(=O)c1ccc(N)cc1,inactive,inactive,,
Cc1cccc(O)c1C,inactive,inactive,,
C[N+](C)(C)CCO,inactive,inactive,,
C=C(C)C(=O)OCCOC1CC2CC1C1C=CCC21 (configuration not stated),inactive,inactive,,
Cc1cccc(C(=O)O)c1,inactive,inactive,,
COC(=O)c1cccnc1,inactive,inactive,,

# Source: PubChem BioAssay (Tox21)
